From PubChem BioAssay
In the library only some 2.8% were active in any assay of this set; here they are far more common.
TWEAK-Fn14 inh: inhibitors of TWEAK-Fn14 interaction signaling. inhibition, % at 10 µM. TWEAK-stimulated Fn14 reporter cells, luciferase luminescence, 8 h. hit rate 2% among 360,000; in the data active means inhibition above about 50%
LGR2 antag: inhibitors of bursicon-induced Drosophila LGR2 receptor cAMP signaling | HEK293 LGR2, CRE-luciferase, bursicon-stimulated, 4 h | AID 720647 | hit rate 0.35% among 380,000 | inhibition, % at 9.99 µM;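 active means drop in luminescence signal, shown as inhibition above about 50% in the replicate tests, limit read from the data, passing the limit was not always enough; inconclusive means probably only some replicates passing the limit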;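 further: agonist challenge used bursicon conditioned medium at about half maximal strength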
TROY signal inh: TROY signaling inhibition. Q293 LMP1-TROYcd NF-kB luciferase reporter, 4 h. inhibition, % at 10 µM. hit rate 0.98% among 360,000;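 active means compounds whose plate-normalised and pattern-corrected inhibition of the luciferase reporter signal at the single screening dose is 50% or more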
EWS-Fli block: blocks EWS/Fli oncoprotein-driven transcription. A673 NR0B1-luciferase reporter, viability-normalised. inhibition, % at 12.6 µM. hit rate 0.67% among 350,000. AID 651661;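 active means mean inhibition of at least 50% after viability correction, with every replicate also passing that limit; inconclusive means mean reaches 50% but only one of two replicates passes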;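 further: firefly luciferase signal divided by Alamar Blue viability fluorescence both relative to DMSO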
PAX8 reporter: inhibitors of PAX8 transcriptional activity in RMG-I cells. RMG-I TPO-luciferase reporter, SteadyGlo, 24 h. inhibition, % at 12.6 µM. hit rate 1.2% among 360,000. AID 652154;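 active means mean replicate inhibition at least 60% with every replicate also reaching 60%; inconclusive means only one of the two criteria is met; inactive means mean below 60% and not all replicates reaching 60%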;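 further: luciferase light reporting Pax8 driven TPO promoter activity; plate controls were median of neutral control wells for no effect and mitoxantrone controls for full effect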
* = called active by the depositor; ? = inconclusive; / = no result shown.

SMILES	TWEAK-Fn14 inh	LGR2 antag	TROY signal inh	EWS-Fli block	PAX8 reporter
C[C@H]1CN([C@@H](C)CO)S(=O)(=O)c2ccc(-c3ccc(C#N)cc3)cc2O[C@H]1CN(C)Cc1cccc(F)c1	/	2	/	2	48
COc1ccc(-c2ccc3c(c2)O[C@@H](CN(C)C(C)=O)[C@@H](C)CN([C@H](C)CO)S3(=O)=O)cc1	/	-22	/	1	/
N#C[C@H]1[C@H](c2ccc(C#Cc3ccccc3F)cc2)[C@H](CO)N1C(=O)C1CCC1	/	102*	/	66*	87*
CC1(C(=O)NCc2cccs2)Cc2c(-c3cccc(C(F)(F)F)c3)ccnc2O1 (stereo unspecified)	22	1	21	55*	37
C[C@@H]1CN([C@H](C)CO)C(=O)c2cc(NC(=O)Nc3ccccc3)ccc2O[C@@H](C)CCCCO[C@H]1CN(C)Cc1ccc(Cl)c(Cl)c1	/	3	/	9	104*
O=C(Nc1ccccn1)c1ccc2c(=O)n3c(nc2c1)CCCCC3	56*	13	13	-4	-109
C[C@@H]1CN([C@H](C)CO)C(=O)Cc2cc(NC(=O)NC3CCCCC3)ccc2O[C@H]1CN(C)Cc1ccc(C(=O)O)cc1	/	-5	/	0	-10
Cn1c(=O)oc2cc(S(=O)(=O)N3CCCc4ccccc43)ccc21	3	4	4	59*	53
Cc1nc2cc(NCc3nc4ccccc4n3Cc3ccccc3)ccc2n1C	90*	/	87*	/	/
COCc1nnc(NC(=O)c2ccc(OC)cc2OC)s1	14	-21	3	-18	-140
O=C(CC1SC(=Nc2ccccc2)N(Cc2ccccn2)C1=O)Nc1ccc(Br)cc1 (stereo unspecified)	44	-14	1	/	-6
Cc1ccc(S(=O)(=O)N(C)C[C@@H]2Oc3ccc(NC(=O)Nc4ccc(C(F)(F)F)cc4)cc3CC(=O)N([C@@H](C)CO)C[C@@H]2C)cc1	/	-22	/	51*	81*
C[C@@H]1CCCCO[C@@H](CN(C)CC2CCCCC2)[C@@H](C)CN([C@H](C)CO)C(=O)c2cc(NC(=O)Nc3ccc(F)cc3)ccc2O1	/	6	/	-18	-4
Cc1noc(C)c1COc1ccccc1C(=O)N1CCN(c2cccc(C(F)(F)F)c2)CC1	11	5	0	64*	22
Cc1cn([C@@H](CCCCNC(=O)OC(C)(C)C)C(=O)NCCCCCCCCCCC(=O)N2CCN(C(=O)OC(C)(C)C)CC2)nn1	88*	/	70*	/	/
O=C(CCl)Nc1cc(SCC(O)CO)cc([N+](=O)[O-])c1 (stereo unspecified)	10	73*	-4	47	108*
O=C(/C=C/c1ccccc1)NC(NC(=S)Nc1ccc(Cl)cc1Cl)C(Cl)(Cl)Cl (stereo unspecified)	64*	/	28	/	/
COc1ccc(-c2csc(NC(=O)c3c(OC)cccc3OC)n2)cc1	-14	24	9	0	5
COc1ccc(CNC(=O)C[C@H]2CC[C@@H]3[C@@H](COc4ccc(NC(=O)C5CC5)cc4C(=O)N3C)O2)cc1	/	6	/	18	30
COc1ccc(NC(=O)Nc2ccc3c(c2)[C@@H]2C[C@@H](CC(=O)NC4CCCC4)O[C@@H](CO)[C@@H]2O3)cc1	/	17	/	9	-3
COc1cc(/C=N/Nc2ccc(C(=O)O)cc2)cc(OC)c1OC	-14	-20	-54	-88	-93
Cc1csc(NC(=O)C2COc3ccccc3O2)n1 (stereo unspecified)	78*	/	44	/	/
COc1ccccc1NC(=O)N(Cc1cccs1)Cc1cc2cc3c(cc2[nH]c1=O)OCO3	67*	-6	18	/	24
C=CCn1c(SCC(=O)c2[nH]c(C)c(C(=O)OC)c2C)nc2scc(-c3ccc(OC)c(OC)c3)c2c1=O	-15	/	-4	60*	7
C[C@@H]1CN([C@@H](C)CO)C(=O)c2cc(NC(=O)Nc3ccccc3)ccc2O[C@H]1CN(C)S(=O)(=O)c1cn(C)cn1	/	17	/	-9	/
SMILES	TWEAK-Fn14 inh	LGR2 antag	TROY signal inh	EWS-Fli block	PAX8 reporter
Cc1ccccc1Nc1ccc2nonc2c1[N+](=O)[O-]	13	-17	3	-23	9
COC(=O)c1ccc(NN=Nc2ccc(C)cc2)cc1	2	-87	-32	/	/
C[C@@H]1CN([C@H](C)CO)C(=O)c2cc(C#CC3(O)CCCC3)cnc2O[C@H]1CN(C)C(=O)Cc1cccnc1	/	-1	/	-12	-5
C=CC(COC(C)=O)NS(=O)(=O)c1ccc(Br)cc1 (stereo unspecified)	/	/	/	0	-4
O=C(c1ccncc1)N1CC[C@H]2[C@H](CO)Nc3ccc(-c4ccccc4)cc3[C@H]21	/	-17	/	-9	-3
O=[N+]([O-])c1ccccc1N/N=C\c1ccccc1Cl	-34	/	-77	/	/
COc1ccc(-c2nnc(SCC(=O)/C(C#N)=C(\C)N)o2)cc1	65*	/	31	/	/
C[C@H]1CN([C@@H](C)CO)C(=O)c2cc(NC(=O)Cc3ccccc3)ccc2O[C@H]1CN(C)S(=O)(=O)c1ccc(Cl)cc1	/	0	/	26	20
COc1ccc2c3c(n(C)c2c1)[C@@H](CO)N(C(C)=O)CC31CCN(C(=O)C2CCOCC2)CC1	/	-6	/	11	/
COc1ccccc1-c1cnc2c(c1)C(=O)N([C@H](C)CO)C[C@@H](C)[C@H](CN(C)Cc1cccnc1)O2	/	20	/	0	/
